The list is not random: actives were taken first. Their share in the collection is about 5.2%.
SMARCA2 act: SMARCA2 function activation, primary screen | MG213 cells, MMTV-luciferase reporter, dexamethasone, overnight | activation, % at 9.1 µM | actives 1% (n = 370,000) | AID 652017; in the data active = activation above about 7.8%;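 note: 0% = vehicle wells and 100% = reference activator wells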
Vif imaging: blocks HIV Vif function | HEK293T cells, Vif self-association by quenched fluorescence, imaging, 24 h | inhibition, % at 7.49 µM | actives 0.35% (n = 340,000) | AID 602346; in the data active = inhibition above about 50%, passing the limit was not always enough; inconclusive = no clear call, values can overlap the other calls; inactive = below about 31%
GRIN3A LBD mod: modulates the human NR3A ligand-binding domain | NR3A LBD differential scanning fluorimetry, Tm shift; 0% = protein alone, 100% = glycine-bound protein | Tm shift relative to glycine control, % at 25 µM | actives 2.5% (n = 340,000) | AID 1259313;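 active = melting temperature shift of at least 10% of the positive control shift, at one fixed dose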
esBAF inh: blocks esBAF chromatin remodeling in mouse ES cells | actives 2% (n = 350,000) | AID 602393 | Bmi1-luciferase knock-in reporter, 24 h; 100% = twice the neutral-well signal | reporter increase, % at 12.5 µM; in the data active = activation above about 40%; inconclusive = no clear call, values can overlap the other calls;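 note: 0% = median of the plate's neutral control wells and 100% = double that signal; a rise in the Bmi1 reporter signal indicates esBAF inhibition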
SKN-1 inh: blocks SKN-1 activity in C. elegans | C. elegans VP596 Pgst-4::GFP/RFP ratio, acrylamide-induced, 24 h | inhibition, % at 21.8 µM | actives 0.49% (n = 360,000);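 active = interference check ratio from 0.5 to 1.5 plus GFP to RFP signal ratio inhibition reaching or exceeding a fixed threshold, cut at about 30% in these data, passing the limit was not always enough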
NadD block: NadD (S. aureus) enzyme inhibition; purified NadD enzyme, colorimetric absorbance read-out; inhibition, % at 20 µM; actives 0.78% (n = 360,000); AID 602399; in the data active = inhibition above about 26%
Numbers without * were called inactive; ? = inconclusive; . = no result shown.

SMILES	SMARCA2 act	Vif imaging	GRIN3A LBD mod	esBAF inh	SKN-1 inh	NadD block
Cc1ccc(S(=O)(=O)N(C)C[C@@H]2OCCCC[C@H](C)Oc3ccc(NC(=O)NC4CCCCC4)cc3C(=O)N([C@H](C)CO)C[C@@H]2C)cc1	.	.	.	2	.	.
Cc1ccc2nc(-c3ccc(NC(=O)Cc4cccs4)cc3)[nH]c2c1	4	34	34*	32	-12	-1
COCCNC(=O)CC(c1ccccc1)c1ccccc1	-3	11	-1	.	36*	6
CC(=O)NC(CC(C)C)C(=O)NC(Cc1ccccc1)C(=O)CCl (stereo not given)	-2	3	17*	.	13	2
CCOC(=O)c1c(O)c2ccccc2n(-c2ccccc2)c1=O	0	20	11*	2	12	-3
Cc1ccccc1-c1nc(-c2ccc(NC(=O)c3ccc4c(c3)OCO4)cc2)no1	1	-12	34*	31	18	3
Cc1ccc(NC(=S)N(C)N)cc1Cl	4	-3	-2	7	8	0
O=C(Nc1ccc(F)c(Cl)c1)c1csc([C@@H]2C[C@H](O)[C@@H](CO)O2)n1	-3	-4	.	43*	29	-6
O=C1/C(=C/c2cccc([N+](=O)[O-])c2)CSc2ccc(Cl)cc21	-2	2	-7	4	-7	-3
O=C(NC(=S)NC1CCCC1)c1ccccc1	2	13	3	56*	5	-2
Clc1ccccc1Nc1nc(-c2cccnc2)cs1	2	3	-15	29	17	0
CCCCCC(=O)Nc1cccc(C2=NOC3(C2)C[C@H](C(N)=O)N(C(=O)[C@H]2CCC(=O)N2)C3)c1 (stereo not given in full)	-1	-5	12*	-4	11	-10
Cn1c(NC(=O)/C=C/c2ccc(Cl)c(Cl)c2)cc(=O)n(C)c1=O	-2	1	16*	.	1	-2
O=C(NNC(=S)NC1CCCCC1)c1sc2ccccc2c1Cl	-1	-7	4	.	10	3
CN1C(=O)C(N=Nc2ccc([N+](=O)[O-])cc2)SC1=S (stereo not given)	3	-18	-12	17	96*	0
CCOC(=O)N1CCN(C(=O)c2cc(COc3cccc(C(C)=O)c3)on2)CC1	1	-6	7	42*	9	-6
COc1ccc(N=NC2=C(O)CC(C)(C)CC2=O)cc1	0	9	0	1	-26	-8
CC(=O)Nc1ccc(NC(=S)NC(=O)c2cc3ccccc3o2)cc1	-2	3	16*	.	-6	1
Cc1c(C(=O)Nc2nccs2)oc2ccc(Br)cc12	4	12	-1	72*	20	8
CCC(=O)N1[C@@H](CO)[C@@H]2c3ccccc3N(C(=O)Nc3ccccc3Cl)C[C@@H]21	.	.	.	1	.	.
CCn1c(=S)sc2c(=O)n(CC(=O)Nc3ccc(OC)c(Cl)c3)c(C)nc21	-2	-2	12*	-8	-6	2
C[C@@H]1CCCCO[C@H](CN(C)S(C)(=O)=O)[C@@H](C)CN([C@H](C)CO)C(=O)c2cc(NC(=O)Nc3cccc4ccccc34)ccc2O1	.	.	.	-3	.	.
COc1ccc(/C=C2\SC(=NCc3ccccc3)NC2=O)cc1	0	-1	17*	.	17	1
C/C=C/c1ccc2c(c1)O[C@@H](CN(C)Cc1ccncc1)[C@H](C)CN([C@H](C)CO)S2(=O)=O	.	.	.	1	.	.
O=C(O)c1ccccc1C(=O)Nc1ccc(Nc2ccccc2)cc1	-2	-2	.	-1	4	4
SMILES	SMARCA2 act	Vif imaging	GRIN3A LBD mod	esBAF inh	SKN-1 inh	NadD block
CCC(=O)c1coc2ccc(O)cc12	2	5	0	.	-8	4
O=C1CSC(=S)N1Nc1ccccc1	-1	23	-1	-3	36*	-3
NS(=O)(=O)c1ccc(NN=C2CCCCC2)c([N+](=O)[O-])c1	7.8*	-1	11*	.	2	-5
CC(C)NC(=O)N(C)C[C@H]1Oc2ncc(-c3cccc(C#N)c3)cc2C(=O)N([C@@H](C)CO)C[C@@H]1C	.	.	.	4	.	.
C[C@H](CO)N1C[C@H](C)[C@@H](CN(C)C(=O)Nc2ccc(F)cc2)Oc2ccc(NC(=O)C3CC3)cc2C1=O	.	.	.	6	.	.
COCCCNC(=S)N1CCN(C(=O)C(=O)Nc2ccc(C(=O)OC)cc2)CC1	-4	10	-2	.	5	-7
O=[N+]([O-])c1ccc(C=NNc2ccccc2)cc1	-3	-7	34*	44*	11	0
COc1ccccc1NC(=O)Cn1nnc(-c2ccccc2NS(=O)(=O)c2ccccc2)n1	-2	-14	7	.	8	-6
COCC#Cc1cnc2c(c1)C(=O)N([C@H](C)CO)C[C@@H](C)[C@H](CN(C)C(=O)Cc1ccncc1)O2	.	.	.	4	.	.
CCOC(=O)C1=C(C)NC(=O)NC1	-1	74*	1	-5	-39	8
COc1cc2c(=O)c(-c3ccc(O)cc3)coc2cc1OC1OC(CO)C(O)C(O)C1O (stereo not given)	-1	0	2	36	16	2
COc1ccc(C)cc1S(=O)(=O)N1CCC2(CC1)OCCN2S(=O)(=O)c1cccs1	-1	-2	16*	.	-1	-4
C/C(=N\NC(=O)CNc1cccc(C(F)(F)F)c1)c1ccc(Br)cc1	-3	7	18*	.	-8	-7
Cc1ccc(-c2csc(NC(=O)CCCc3cccs3)n2)cc1	-1	-3	-3	.	-1	10
Cc1ccc2cc(CN(CC3CCCO3)S(=O)(=O)c3ccccc3)c3nnnn3c2c1 (stereo not given)	2	9	1	8	8	-6
Cc1cccc(C)c1OCc1nc2ccccc2c(=O)n1/N=C/c1c[nH]c2ccccc12	-3	2	31*	.	1	4
COc1ccc(OCC(O)CNC(=O)c2ccc(Br)cc2)cc1 (stereo not given)	-4	9	-28	-3	-13	-7
CC1(C)CNC(=O)c2sc(N3CCCCC3)nc2C1	-1	?	-2	15	13	11
COc1ccc(NC(=O)N(C)C[C@@H]2Oc3c(NC(=O)c4cc(C)nn4C)cccc3C(=O)N([C@@H](C)CO)C[C@H]2C)cc1	.	.	.	0	.	.
CCN(CC)c1ccc(/C=N/NC(=O)OC(C)(C)C)cc1	4	4	1	70*	5	0
O=C(C[C@H]1C[C@H]2c3cc(NS(=O)(=O)c4ccc(F)cc4)ccc3O[C@H]2[C@@H](CO)O1)N1CCOCC1	.	.	.	4	.	.
COc1ccc(Cc2c(-c3cccc(Cl)c3)nc3ccc(Br)cn23)c(C)c1	4	.	.	51*	24	17
CC(C)OC(=O)Cn1nnc2c(cnn2-c2ccccc2)c1=O	1	.	-1	47*	4	3
CCOc1ccc(OCCOc2ncnc3ccccc23)cc1	2	-7	8	46*	6	-4
